The record followed here is PubChem BioAssay (EPA / NIEHS).

Read-out in test [1]: Human Leukocyte Antigen - DR isotype (HLADR), HLA-DRA (gene 3122)
In words: BSK_BE3C_HLADR: BioMAP Diversity Plus: BE3C Assay for Human Leukocyte Antigen - DR isotype (HLADR) Biomarker Activity (AID 2283032). The settings on record: primary human bronchial epithelial cells; actives raise or lower the signal. The procedure, abridged: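 Cell-surface HLA-DR ELISA readout at 24 h after dosing in the BE3C primary human lung bronchial epithelial system; gain or loss of signal against DMSO, with parallel sulforhodamine B staining of total protein for overt cytotoxicity.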

Read-out in test [2]: Vascular cell adhesion molecule 1 (VCAM1), VCAM1 (gene 7412)
Put plainly: BSK_4H_VCAM1: BioMAP Diversity Plus: 4H Assay for Vascular cell adhesion molecule 1 (VCAM1) Biomarker Activity (AID 2283033).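 On outcome: cell-surface VCAM-1 protein measured by ELISA.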 Particulars: primary human endothelial cells (HUVEC); actives raise or lower the signal. The procedure, abridged: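 VCAM-1 ELISA read 24 h after chemical dosing of HUVEC in the BioMAP 4H system, with gain or loss of signal fitted relative to DMSO. Parallel SRB staining (560 nm) checked overt cytotoxicity.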

Read-out in test [3]: Interferon-gamma inducible Protein 10 (IP10), CXCL10 (gene 3627)
Put plainly: BSK_BE3C_IP10: BioMAP Diversity Plus: BE3C Assay for Interferon-gamma inducible Protein 10 (IP10) Biomarker Activity (AID 2283034). The settings on record: primary human bronchial epithelial cells; actives raise or lower the signal. Put shortly:
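IP-10 quantified by ELISA in human primary bronchial epithelial cell cultures at 24 hours post-dosing. Gain or loss of signal fitted relative to DMSO; parallel SRB staining assessed overt cytotoxicity.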

Read-out in test [4]: Monokine induced gamma interferon (MIG), CXCL9 (gene 4283)
In words: BSK_BE3C_MIG: BioMAP Diversity Plus: BE3C Assay for Monokine induced gamma interferon (MIG) Biomarker Activity (AID 2283035). The settings on record: primary human bronchial epithelial cells; actives raise or lower the signal. Put shortly: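 hu bronchial epithelial 1° cells, 24 h cpd; MIG by ELISA; bidirectional fit, DMSO = baseline.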

Read-out in test [5]: Transforming growth factor beta 1 (TGFb1), TGFB1 (gene 7040)
Put plainly: BSK_BE3C_TGFb1: BioMAP Diversity Plus: BE3C Assay for Transforming growth factor beta 1 (TGFb1) Biomarker Activity (AID 2283036;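 on outcome: TGF-b1 protein level measured by ELISA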). The settings on record: primary human bronchial epithelial cells; actives raise or lower the signal. Put shortly:
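ELISA readout of TGF-b1 from human lung bronchial epithelial primary cells, taken 24 h post-treatment. Gain or loss of signal fitted relative to DMSO baseline, with parallel SRB staining for overt cytotoxicity.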

Read-out in test [6]: Plasminogen activator inhibitor-1 (PAI1), SERPINE1 (gene 5054)
In words: BSK_BE3C_PAI1: BioMAP Diversity Plus: BE3C Assay for Plasminogen activator inhibitor-1 (PAI1) Biomarker Activity (AID 2283037). Particulars: primary human bronchial epithelial cells; actives raise or lower the signal. Put shortly:
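PAI-1 was measured by ELISA in human primary bronchial epithelial cultures 24 h after chemical dosing, with cytotoxicity checked by SRB total-protein staining in parallel cultures. Activity was fitted in both directions relative to DMSO.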

Read-out in test [7]: urokinase plasminogen activator (uPA), PLAU (gene 5328)
Put plainly: BSK_BE3C_uPA: BioMAP Diversity Plus: BE3C Assay for urokinase plasminogen activator (uPA) Biomarker Activity (AID 2283038).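 On outcome: uPA protein level quantified by ELISA in cell cultures; uPA read one day after compound addition.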 The settings on record: primary human bronchial epithelial cells; actives raise or lower the signal. Put shortly:
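Human primary bronchial epithelial cells were exposed to chemical for 24 h, then uPA levels were measured by ELISA. Responses were fitted bidirectionally against DMSO as negative control and baseline. Parallel SRB staining of total protein gauged overt cytotoxicity.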

Read-out in test [8]: Urokinase-type plasminogen activator receptor (uPAR), PLAUR (gene 5329)
In words: BSK_BE3C_uPAR: BioMAP Diversity Plus: BE3C Assay for Urokinase-type plasminogen activator receptor (uPAR) Biomarker Activity (AID 2283039).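 On outcome: cells exposed to compound for one day before measurement.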 The settings on record: primary human bronchial epithelial cells; actives raise or lower the signal. Put shortly: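 uPAR levels were measured by ELISA after 24 h compound treatment of primary human bronchial epithelial cells, fitted in both directions relative to DMSO. Parallel SRB staining served as the cytotoxicity read-out.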

Read-out in test [9]: Interleukin-6 (IL6), IL6 (gene 3569)
Put plainly: BSK_CASM3C_IL6: BioMAP Diversity Plus: CASM3C Assay for Interleukin-6 (IL6) Biomarker Activity for (AID 2283040). Particulars: primary human coronary artery smooth muscle cells; actives raise or lower the signal.

Read-out in test [10]: Tissue plasminogen activator (tPA), PLAT (gene 5327)
Put plainly: BSK_BE3C_tPA: BioMAP Diversity Plus: BE3C Assay for Tissue plasminogen activator (tPA) Biomarker Activity (AID 2283041).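 On outcome: tPA level quantified by ELISA one day after compound addition.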 Particulars: primary human bronchial epithelial cells; actives raise or lower the signal. The procedure, abridged:
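tPA measured by ELISA 24 h after dosing human primary bronchial epithelial cells (BE3C system). Changes in either direction were fitted against DMSO. Parallel cultures were stained with SRB to flag overt cytotoxicity.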

The source made the active and inactive calls. How the source made its calls: active means hit-call score of the fitted dose curve at least 0.9, where 1 is the maximum; inactive means score below 0.9.

Usually AC50 stands for the midpoint of the concentration-response curve, whichever way the signal moves. As for `Clc1cc(Cl)c(-c2c(Cl)c(Cl)cc(Cl)c2Cl)cc1Cl`, the AC50 in [1] was 12.9 µM (active); in test [2], 8.56 µM (active); in [3] it was 17.5 µM (active); in [6] it was 10 µM (active); in test [8], 1.98 µM (active). Moreover, the outcome in [4], in test [5], in test [7], in test [9] and in [10] was inactive.
On to `Oc1c(Cl)cc(Cl)c(Cl)c1Cc1c(O)c(Cl)cc(Cl)c1Cl`, for which the AC50 in [1] is 0.634 µM (active); in test [2], 12.8 µM (active); in test [3] it was 8.17 µM (active); in test [4] it was 8.39 µM (active); in test [6] it was 3.97 µM (active); in test [8], 20 µM (active). The AC50 in test [9] was 7.83 µM (active). The outcome in test [5], in test [7] and in [10] was inactive.
`CCCCCC(C=O)=Cc1ccccc1`: the concentration at half-maximal activity (AC50) in test [1] was 33.1 µM (active); in [2], 30.5 µM (active); in [3], 30.6 µM (active); in [9] it was 32 µM (active). Besides, the result in [4], in [5], in [6], in [7], in test [8] and in test [10] was inactive.
With `CCCCN(CCCC)C(=O)N(CCCC)CCCC`, the AC50 in test [1] was 12.5 µM (active); in test [2] it was 23.7 µM (active); in [3], 9.08 µM (active); in test [4], 20 µM (active); in test [5], 5.38 µM (active); in [6], 9.25 µM (active). In addition, the AC50 in [7] is 9.69 µM (active); in [8] it was 7.37 µM (active); in test [9] it was 20 µM (active); in test [10], 6.94 µM (active).
Take `CCCCCCCCCCCCCCCC(=O)OC/C=C(C)/C=C/C=C(C)/C=C/C1=C(C)CCCC1(C)C`: the outcome in [1], in test [2], in [3], in [4], in [5] and in test [6] was inactive. Also, the outcome in [7], in test [8], in [9] and in test [10] was inactive.
Take `O=CN1CCOCC1`: the result in test [1], in test [2], in test [3], in test [4], in [6] and in test [7] was inactive. Moreover, the outcome in test [8], in [9] and in test [10] was inactive.
For `CC(C)(N=C=O)c1cccc(C(C)(C)N=C=O)c1`, the outcome in test [1], in test [2], in [3], in test [4], in test [5] and in test [6] was inactive. The outcome in [7], in test [8], in test [9] and in test [10] was inactive.
As for `CCC(C)c1cc([N+](=O)[O-])cc([N+](=O)[O-])c1OC(=O)OC(C)C` (centres undefined), the AC50 in test [1] was 15.3 µM (active); in [2], 8.04 µM (active); in [3], 11 µM (active); in test [4] it was 33 µM (active); in test [5], 13.6 µM (active); in test [6] it was 20 µM (active). Besides, the AC50 was 33.7 µM (active) in test [7], 35 µM (active) in test [8], 34.1 µM (active) in [9] and 13.6 µM (active) in [10].
For `CS(=O)(=O)OCCCCOS(C)(=O)=O`, the outcome in test [1], in test [2], in test [3], in [4], in test [5] and in test [6] was inactive. For the same compound, the result in [7], in test [8], in test [9] and in [10] was inactive.
For `CC(=O)c1c(C)c([N+](=O)[O-])c(C(C)(C)C)c([N+](=O)[O-])c1C`, the outcome in test [1], in [2], in test [3], in test [4], in test [5] and in [6] was inactive. In addition, the outcome in [7], in test [8], in test [9] and in [10] was inactive.
Turning to `C=C(C)C(=O)OCC(CC)(COC(=O)C(=C)C)COC(=O)C(=C)C`, the result in test [1], in [3], in [4], in test [5], in test [6] and in test [7] was inactive. Also, the outcome in test [8], in test [9] and in test [10] was inactive. Besides, the AC50 in [2] is 19.7 µM (active).
